Assay outcomes deposited in PubChem by Broad Institute.
aSyn 5UTR act – Activators via SNCA 5'UTR binding, MLPCN | alpha-synuclein 5'UTR reporter, activators screen | 7.1% of 300,000 active | activity score, % (tested at 7.5 µM), hits read low; in the data active = activity score below about -60%
* marks the source's active call; other numbers are inactive results. Not all results are given here.

How did COc1ccccc1C(=O)COC(=O)c1ccc(N(C)C)cc1 do in these assays?
aSyn 5UTR act: -218*

Results for CCOC(=O)N1CCN(C(=O)c2ccc3c(c2)sc2nc(-c4ccccc4)cn23)CC1 ?
aSyn 5UTR act: -109*

How did Cc1cc(Cl)ccc1NC(=O)C1COc2ccccc2O1 (configuration not stated) do in these assays?
aSyn 5UTR act: -85*

Results for CS(=O)(=O)c1ccc2nc(NC(=O)c3ccccc3Br)sc2c1 ?
aSyn 5UTR act: -104*

What do the screens show for `NC(=O)c1ccsc1NC(=O)CSc1ccccc1F`?
aSyn 5UTR act: -119*

Results for Cc1ccc(O)c(NC(=O)CCC2CCCCC2)c1 ?
aSyn 5UTR act: -152*

What do the screens show for `O=C(Nc1cccc(Br)c1)c1ccc(OC2CSC2)cc1`?
aSyn 5UTR act: -198*

How did CSc1cccc(NC(=O)Nc2ccccc2)c1 do in these assays?
aSyn 5UTR act: -111*

What do the screens show for `Cc1cccc(COc2ccc(/C=N/NC(=O)c3nnn(-c4nonc4N)c3COc3ccc(F)cc3)cc2)c1`?
aSyn 5UTR act: -159*

Results for Clc1ccc(-c2cc(COc3ccccc3)on2)cc1 ?
aSyn 5UTR act: -90*

Results for CC(=O)Nc1cccc(-c2cn3ccccc3n2)c1 ?
aSyn 5UTR act: -78*

Results for O=C(O)CCC(=O)Nc1ccccc1C(=O)NCCc1ccccc1 ?
aSyn 5UTR act: -78*

What do the screens show for `COc1ccc(/C(N)=N/OC(=O)CSc2ccccc2)cc1`?
aSyn 5UTR act: -162*

How did Cc1nn(C)cc1/C=C/C(=O)c1ccccc1 do in these assays?
aSyn 5UTR act: -110*

What do the screens show for `COc1ccc(S(=O)(=O)/N=C2\C=C(Nc3ccc(O)cc3)C(=O)c3ccccc32)cc1`?
aSyn 5UTR act: 100

How did CC(NC(=O)Cn1ncc(Cl)c(Cl)c1=O)C12CC3CC(CC(C3)C1)C2 (configuration not stated) do in these assays?
aSyn 5UTR act: 88

How did Cc1[nH]nc2nc(SCC(=O)NC3CCCCC3)n(-c3ccc(Br)cc3)c(=N)c12 do in these assays?
aSyn 5UTR act: 59

Results for O=C(CN1C(=O)S/C(=C\C=C\c2ccccc2)C1=O)Nc1ccc(O)cc1 ?
aSyn 5UTR act: -150*

What do the screens show for `Cc1ccsc1/C=N/NC(=O)c1sccc1C`?
aSyn 5UTR act: -167*

What do the screens show for `CCC(C)(C)NC(=S)Nc1ccc(-c2nc3ccc(C)cc3s2)cc1`?
aSyn 5UTR act: -79*

How did O=C(COc1ccccc1Cl)N1CCc2ccccc2C1 do in these assays?
aSyn 5UTR act: -91*

What do the screens show for `Cc1ccc(-n2nc(C)c3c(C)c(CCC(=O)Nc4ccc(CN5CCCC5)cc4)c(C)nc32)cc1`?
aSyn 5UTR act: 104

Results for Cc1ccnc(Nc2nc(-c3ccc(O)cc3O)cs2)c1 ?
aSyn 5UTR act: -136*

Results for COc1ccc(C(=O)Nc2cc3c(oc2=O)CCCC3=O)cc1 ?
aSyn 5UTR act: -69*

What do the screens show for `O=C(CCc1nnc(CCCc2ccccc2)o1)N1CCCCCC1`?
aSyn 5UTR act: -149*

How did Cn1cc(C(=O)N/N=C/c2c(O)ccc3ccccc23)ccc1=O do in these assays?
aSyn 5UTR act: 96

How did CCOC(=O)N1CCC(NC(=O)c2ccc3c(c2)sc2nc(-c4ccc(OC)cc4)cn23)CC1 do in these assays?
aSyn 5UTR act: -98*

Results for Clc1cccc2sc(N3CCOCC3)nc12 ?
aSyn 5UTR act: -64*

Results for O=C(Nc1ccccc1F)c1ccc(C(=O)c2ccccc2)cc1 ?
aSyn 5UTR act: -100*

How did Cc1cc(C)n(-c2nc3ccccc3s2)n1 do in these assays?
aSyn 5UTR act: -168*

What do the screens show for `Cc1ccc(Nc2cc(C)nc(-c3ccccc3O)n2)cc1`?
aSyn 5UTR act: -116*

How did Cc1c(C(=O)NCC2CCCO2)oc2ccc(Br)cc12 (configuration not stated) do in these assays?
aSyn 5UTR act: -82*

How did NC(=O)c1c(NC(=O)c2ccc([N+](=O)[O-])o2)sc2c1CCCC2 do in these assays?
aSyn 5UTR act: 95

What do the screens show for `Cc1ccc(C(=O)N/N=c2\sc3ccccc3n2C)cc1`?
aSyn 5UTR act: -62*

What do the screens show for `CCCCCN1C=CC(=C2C(=O)c3ccccc3C2=O)C=C1`?
aSyn 5UTR act: 113

How did COc1ccccc1NC(=O)C(=O)/C=C(\O)c1ccccc1 do in these assays?
aSyn 5UTR act: -131*

What do the screens show for `CC1(C)N=C(N)N=C(N)N1c1ccc(OCCCOc2ccccc2)c(Cl)c1`?
aSyn 5UTR act: 78

What do the screens show for `O=C(/C=C\c1ccco1)NC(=S)Nc1ccccc1O`?
aSyn 5UTR act: -74*

What do the screens show for `O=C(NCCC1=CCCCC1)c1cnc2n(c1=O)CCS2`?
aSyn 5UTR act: -108*

How did Cc1c(C(=O)Oc2ccc(-c3cnc4ccccc4n3)cc2)cccc1[N+](=O)[O-] do in these assays?
aSyn 5UTR act: -108*

What do the screens show for `O=[N+]([O-])/C=C/c1cn(Cc2ccc(Cl)cc2)c2ccccc12`?
aSyn 5UTR act: 65

How did COC(=O)c1ccc(Oc2cc(C)nc(-n3nc(C)cc3C)n2)cc1 do in these assays?
aSyn 5UTR act: 65
